Assay outcomes deposited in PubChem by National Center for Advancing Translational Sciences (NCATS).
TGFb SMAD3 inh: TGF-b pathway inhibition | HepG2 CAGA-GFP TGF-b/SMAD3 reporter, GFP fluorescence, 18 h; TGF-beta stimulated, 500 pg/mL final | Potency, µM (top dose mostly 46.1 µM), for the others: top-dose activity, negative = inhibition, hits mostly inhibitors | hit rate 1.2% among 410,000; also: potency is read from the fitted curve at half-maximal effect; % is scaled to controls: 0 for no effect and ±100 for the full control effect; nearly all actives have a fitted effect of over 65% in size
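HEPG2 CAGA-GFP, 1000 cells/well; 2 h settle, 37 C; cpd via pin tool; TGF-b 500 pg/mL final; 18 h, 37 C; GFP imaging ex488/em500-530; %Activity normalised to -TGF-b and +DMSO controls; CRC fit, curve class.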
DT40 TDP1 no CPT: qHTS for Inhibitors of human tyrosyl-DNA phosphodiesterase 1 (TDP1): qHTS in cells in absence of CPT; DT40 Tdp1-/- hTDP1 cells, no CPT, ATP luminescence, 48 h; Potency, µM (series often up to 46.2 µM), without a hit: at the top dose activity change, negative = growth inhibition, actives largely listed as inhibitors; hit rate 15% among 420,000; also: potency is read from the fitted curve at half-maximal effect; % is scaled to controls: 0 for no effect and ±100 for the full control effect; nearly all actives have a fitted effect of over 55% in size
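Cells were dispensed at 400 per well, compounds added by pin tool, plates incubated ≥48 hr at 37 °C, then CellTiter-Glo added for 30 min at room temperature before luminescence reading. Line: DT40 Tdp1-/- complemented with hTDP1; camptothecin omitted.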
IL-1B inflam inh: inflammasome signaling inhibition, IL-1 beta readout. THP-1 LPS/ATP IL-1B secretion, AlphaLISA, 16 h; active compounds read low. activity change, % at 57.5 µM. hit rate 4.7% among 360,000; in the data active = activity change below about -50%; inconclusive = mostly about -30% to -49%; also: % is scaled to controls: 0 for no effect and ±100 for the full control effect
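Secreted IL-1B measured by AlphaLISA bead assay after 16 h compound exposure of THP-1 cells; compounds (final up to 57.5 uM) added 1 h before LPS (250 ng/mL) and ATP (1.25 mM) stimulation; lower signal means less secretion.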
DT40 TDP1 CPT: DT40-hTDP1 cell growth loss with CPT; AID 686979; chicken DT40 Tdp1-/-;hTDP1 cells + 20 nM CPT, ATP luminescence, 48 h; hit rate 12% among 420,000; Potency, µM (titrated, usually from 46.2 µM), without a hit: top-dose activity change, negative = growth inhibition, actives largely listed as inhibitors; also: potency is read from the fitted curve at half-maximal effect; % is scaled to controls: 0 for no effect and ±100 for the full control effect; nearly all actives have a fitted effect of over 55% in size
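Chicken DT40 Tdp1-/- cells stably complemented with human TDP1 were seeded at 400 cells/well in medium containing 20 nM camptothecin, exposed to pin-transferred compounds, and grown at 37 °C for at least 48 hr. Viability was read as ATP luminescence.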
TDP1 block: TDP1 (human) enzyme inhibition; Q9NUW8; recombinant TDP1, AlphaScreen DNA substrate cleavage; Potency, µM (top dose mostly 130 µM), inactives show at the highest dose activity change, negative = inhibition, usual class: inhibitors; hit rate 0.28% among 350,000; AID 485290; also: potency is read from the fitted curve at half-maximal effect; % is scaled to controls: 0 for no effect and ±100 for the full control effect; nearly all actives have a fitted effect of over 40% in size
Target sequence (Q9NUW8 whole entry, looked up): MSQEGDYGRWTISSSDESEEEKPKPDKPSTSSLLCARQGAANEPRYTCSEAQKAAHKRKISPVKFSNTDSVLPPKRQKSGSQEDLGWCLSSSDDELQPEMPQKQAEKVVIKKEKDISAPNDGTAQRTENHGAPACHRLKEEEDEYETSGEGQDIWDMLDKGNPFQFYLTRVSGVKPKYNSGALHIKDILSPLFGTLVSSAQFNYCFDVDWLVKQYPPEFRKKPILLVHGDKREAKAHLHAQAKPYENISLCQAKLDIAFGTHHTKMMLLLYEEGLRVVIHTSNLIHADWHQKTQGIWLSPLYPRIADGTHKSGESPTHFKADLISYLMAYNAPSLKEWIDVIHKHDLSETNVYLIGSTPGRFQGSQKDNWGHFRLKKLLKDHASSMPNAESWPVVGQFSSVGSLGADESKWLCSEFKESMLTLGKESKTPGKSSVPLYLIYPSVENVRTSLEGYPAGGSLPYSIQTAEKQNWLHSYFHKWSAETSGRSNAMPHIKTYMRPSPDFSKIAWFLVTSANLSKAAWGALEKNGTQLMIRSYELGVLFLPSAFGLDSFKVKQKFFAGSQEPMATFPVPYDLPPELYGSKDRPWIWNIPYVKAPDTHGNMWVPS
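Tdp1 1 nM final; 15 min RT w/ cpd; substrate 15 nM, 5 min; beads 10 ug/ml, 10 min; AlphaScreen read. Neg ctrl: no enzyme.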
HepG2 viability: HepG2 cytotoxicity, counter-screen for TGF-b inhibitors; HepG2 CAGA-GFP viability, ATP luminescence, 18 h; hit rate 0.76% among 410,000; Potency, µM (series often up to 46.1 µM), without a hit: top-dose activity change, negative = cytotoxicity, most hits filed as cytotoxic; also: potency is read from the fitted curve at half-maximal effect
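HepG2 CAGA-GFP cells (1000/well, DMEM with 1% FBS) received compound, then TGF-beta at 500 pg/mL final, and were incubated 18 hours at 37 degrees C. Viability was read by CellTiter-Glo luminescence. Media-only wells were set as complete cell-killing and DMSO as no toxicity.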
Starred values were filed as active, the others as inactive; ! = a repeat was not active; [ ] = remark or other dose. In the library only some 19% were active in any assay of this set; here they are far more common. Unless noted, calls follow the shape of the dose curve; as a rule, active = well fitted curve in the direction sought with a large enough effect; inconclusive = small, poorly fitted or top-dose-only effect, or another doubt; inactive = no such curve, though single readings can be large; an effect the other way counts as inactive or inconclusive.

Screening c1cc(CN2CCCCC2)cc(OCCCNc2nc3ccccc3s2)c1 returned TGFb SMAD3 inh inconclusive, DT40 TDP1 no CPT 12µM*, IL-1B inflam inh -8, DT40 TDP1 CPT 18µM*, TDP1 block 9%[56.1 µM] and HepG2 viability -61%.
For O=C(NC1CCCCC1)C(c1ccc(F)cc1)N(Cc1ccco1)C(=O)c1ccccn1 (configuration not stated) the results were TGFb SMAD3 inh -7%, DT40 TDP1 no CPT -25%, IL-1B inflam inh -8, DT40 TDP1 CPT 0.82µM*, TDP1 block 1% and HepG2 viability -6%.
Screening CCCOc1ccc(CC(=O)NCc2ccco2)cc1OC returned TGFb SMAD3 inh -16%, DT40 TDP1 no CPT -10%, IL-1B inflam inh 9, DT40 TDP1 CPT 20%, TDP1 block 7% and HepG2 viability 3%.
`CN(C)N=C1c2cc(S(=O)(=O)N(C)C)ccc2-c2ccc(S(=O)(=O)N(C)C)cc21` gave TGFb SMAD3 inh 1%, DT40 TDP1 no CPT 2.9µM*, IL-1B inflam inh 9, DT40 TDP1 CPT 4.6µM*, TDP1 block 5% and HepG2 viability -24%.
For CCOC(=O)c1nnn2c1nc(N1CCOCC1)c1ccccc12 the results were TGFb SMAD3 inh -9%, DT40 TDP1 no CPT -14%, IL-1B inflam inh -2, DT40 TDP1 CPT -6%, TDP1 block 4% and HepG2 viability 3%.
`CCOC(=O)/C=c1\s/c(=C\c2c(OC)ccc3ccccc23)c(=O)n1CC(=O)NCC1CCCO1` (configuration not stated) gave TGFb SMAD3 inh 75%, DT40 TDP1 no CPT 21µM*, IL-1B inflam inh 31, DT40 TDP1 CPT inconclusive, TDP1 block 3% and HepG2 viability -5%.
For COc1cccc(NC(=O)N(Cc2ccco2)C(C)c2cccs2)c1 (configuration not stated) the results were TGFb SMAD3 inh -1%, DT40 TDP1 no CPT -28%, IL-1B inflam inh -8, DT40 TDP1 CPT -17%, TDP1 block 1% and HepG2 viability -16%.
Nc1nc(CCl)nc(Nc2cccc3ccccc23)n1 was read as TGFb SMAD3 inh 11µM*, DT40 TDP1 no CPT 3.3µM*, IL-1B inflam inh -100*, DT40 TDP1 CPT inconclusive, TDP1 block 10% and HepG2 viability 13µM*.
For Cc1nc(NC(=O)c2ccccc2)sc1-c1cc(C(=O)N2CCOCC2)nn1Cc1ccccc1 the results were TGFb SMAD3 inh 13%, DT40 TDP1 no CPT -18%, IL-1B inflam inh -3, DT40 TDP1 CPT 21µM* and HepG2 viability -6%.
`Cc1ccccc1-c1nc(CN2CCC(C(=O)NCCCN3CC(C)CC(C)C3)CC2)c(C)o1` (configuration not stated) gave TGFb SMAD3 inh -18%, DT40 TDP1 no CPT inconclusive, IL-1B inflam inh -6, DT40 TDP1 CPT 23µM*, TDP1 block 5% and HepG2 viability -31%.
Cc1cccc(N(C(=O)c2snc(C(N)=O)c2N)C(C(=O)NCC2CCCO2)c2cccs2)c1 (configuration not stated) was read as TGFb SMAD3 inh 7%, DT40 TDP1 no CPT 0.41µM*, IL-1B inflam inh 13, DT40 TDP1 CPT -88%, TDP1 block 3% and HepG2 viability 4%.
Screening CCCCN(C)C(=S)Nc1ccc(Oc2ccccc2)cc1 returned TGFb SMAD3 inh -27%, DT40 TDP1 no CPT inconclusive, IL-1B inflam inh 0, DT40 TDP1 CPT -25%, TDP1 block 3% and HepG2 viability -15%.
COc1ccc(-c2cc(C(=O)N3CCc4c(cnc(C)c4CNC(=O)c4ccsc4)C3)[nH]n2)cc1 was read as DT40 TDP1 no CPT -2% and DT40 TDP1 CPT -1%[9.04 µM].
CC(C)(C)[C@]1(O)CCN2C[C@H]3c4ccccc4CCc4cccc(c43)[C@@H]2C1 was read as TGFb SMAD3 inh -9%, DT40 TDP1 no CPT 12µM*, IL-1B inflam inh -16, DT40 TDP1 CPT 8.2µM*!, TDP1 block 6% and HepG2 viability -33%.
Cc1cccc(NC(=O)CN2C(=O)C3(SCC(=O)N3c3ccccc3)c3ccccc32)c1 (configuration not stated) was read as TGFb SMAD3 inh inconclusive, DT40 TDP1 no CPT inconclusive, DT40 TDP1 CPT 23µM*, TDP1 block 5% and HepG2 viability -15%.
Screening CC(C)c1ccc(NC(=O)Cc2ccc(NC3=NC4CS(=O)(=O)CC4S3)cc2)cc1 (configuration not stated) returned TGFb SMAD3 inh 0%, DT40 TDP1 no CPT 9%, IL-1B inflam inh 27, DT40 TDP1 CPT 21% and HepG2 viability 17%.
CCOC(=O)c1c(C)[nH]c(C)c1S(=O)(=O)N1CCN(c2ccccc2OC)CC1 was read as TGFb SMAD3 inh -10%, DT40 TDP1 no CPT -15%, DT40 TDP1 CPT -11%, TDP1 block -1% and HepG2 viability -22%.
Cc1ccc(NC(=O)CN(C)C2CCCCC2)cc1Cl was read as TGFb SMAD3 inh 0%, DT40 TDP1 no CPT inconclusive, IL-1B inflam inh inconclusive, DT40 TDP1 CPT 0%, TDP1 block 2% and HepG2 viability -26%.
For O=C(Nc1nccs1)c1cccc2ccccc12 the results were TGFb SMAD3 inh 19%, DT40 TDP1 no CPT 0%, IL-1B inflam inh 34, DT40 TDP1 CPT -7% and HepG2 viability 33%.
`Cc1c(C2CC(=O)N(c3ccccc3)C2=O)[nH]n(-c2ccccc2)c1=O` (configuration not stated) gave TGFb SMAD3 inh -6%, DT40 TDP1 no CPT inconclusive, IL-1B inflam inh 7, DT40 TDP1 CPT 16µM*, TDP1 block 8% and HepG2 viability 9%.
`CCN(c1ccc(OC)cc1)S(=O)(=O)c1ccc2[nH]c3c(c2c1)CCCCC3` gave TGFb SMAD3 inh inconclusive, TDP1 block 5% and HepG2 viability -28%.
For CCCc1nc2ccc(Cl)cn2c1Cc1ccccc1OC the results were TGFb SMAD3 inh inconclusive, DT40 TDP1 no CPT 12µM*, IL-1B inflam inh 10, DT40 TDP1 CPT 7.3µM* and HepG2 viability -31%.
Screening CC(C)=CCn1cnc2c1c(=O)n(C)c(=O)n2C returned DT40 TDP1 no CPT 5%[9.04 µM], DT40 TDP1 CPT -5%[9.04 µM] and TDP1 block 7%.
Screening CCS(=O)(=O)c1ncc(Cl)c(C(=O)N(Cc2ccccc2)c2ccc(OC)cc2)n1 returned TGFb SMAD3 inh 3.2µM*, DT40 TDP1 no CPT 0.65µM*, DT40 TDP1 CPT 1µM*, TDP1 block 4% and HepG2 viability 3.2µM*.
